ABHD5 PLIN5 PPI: ABHD5-PLIN5 protein interaction inhibition. Q00G26+Q8WTS1. Split G. princeps luciferase complementation, luminescence, 4 h. inhibition, % at 4 µM. 0.78% of 360,000 active;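 active means inhibition above the mean inhibition across every tested compound plus 3 SD, cut at about 22% in these data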;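 further: 0% = DMSO only wells and the 100% control is not disclosed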
NOD2 RIPK2 PPI: blocks binding of human NOD2 to RIPK2. inhibition, % at 4.98 µM. AID 624267. O43353. CHO BLA complementation NOD2-RIPK2, CCF4 ratio. 0.38% of 360,000 active; in the data active means inhibition above about 21%;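 further: 0% = vehicle only and 100% = reference blocker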
Target sequence (O43353 whole entry, looked up): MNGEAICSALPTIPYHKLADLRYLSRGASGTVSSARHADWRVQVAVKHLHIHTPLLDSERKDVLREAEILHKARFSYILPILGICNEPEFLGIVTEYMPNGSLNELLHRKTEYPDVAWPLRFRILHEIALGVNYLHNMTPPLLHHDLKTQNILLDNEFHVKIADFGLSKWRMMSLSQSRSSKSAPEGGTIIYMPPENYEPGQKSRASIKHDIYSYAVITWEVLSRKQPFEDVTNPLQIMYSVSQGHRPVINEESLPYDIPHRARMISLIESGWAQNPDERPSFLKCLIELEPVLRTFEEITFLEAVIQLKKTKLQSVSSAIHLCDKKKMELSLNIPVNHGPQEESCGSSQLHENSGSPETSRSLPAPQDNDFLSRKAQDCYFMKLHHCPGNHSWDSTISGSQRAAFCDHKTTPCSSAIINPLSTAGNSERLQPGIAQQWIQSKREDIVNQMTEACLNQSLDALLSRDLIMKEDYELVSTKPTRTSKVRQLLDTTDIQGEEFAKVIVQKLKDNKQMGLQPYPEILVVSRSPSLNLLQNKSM
TLR9-MyD88 inh: blocks human TLR9 binding to MyD88; Q9NR96+Q99836; CHO BLA complementation TLR9-MyD88, CCF4 FRET ratio; inhibition, % at 4.98 µM; 0.21% of 340,000 active; AID 504734;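 active means inhibition above the mean over all tested compounds plus 3 SD, cut at about 21% in these data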;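 further: 0% = DMSO only wells and 100% = clavulanate BLA inhibitor control wells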
TLR4-MyD88 BLA: TLR4-MyD88 interaction inhibition in cells | O00206+Q99836 | HeLa CL3-4 TLR4/MyD88 BLA complementation, FRET ratio | inhibition, % at 8.4 µM | 0.18% of 200,000 active | AID 861; in the data active means inhibition above about 25%;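 further: 0% = vehicle and 100% = reference inhibitor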
NOD2 RIPK2 conf: NOD2-RIPK2 interaction inhibition confirmed; shares compounds with NOD2 RIPK2 PPI; 70% of 1,200 active; CHO cells, NOD2-RIPK2 BLA complementation, CCF4 FRET; inhibition, % at 4.98 µM;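 active means mean inhibition across replicates above a set limit taken from the earlier primary screen, cut at about 21% in these data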;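 further: 0% = DMSO-only wells and the high end = clavulanate BLA-blocked wells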
NOD2 BLA counter: hits BLA reporter in NOD2-RIPK2 inhibitor counterscreen | shares compounds with NOD2 RIPK2 PPI | CHO BLA reporter, CCF4 FRET ratio | inhibition, % at 4.98 µM | 57% of 1,200 active;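 active means mean inhibition above the low-control mean inhibition plus three low-control SD, cut at about 11% in these data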;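 further: 0% = DMSO only wells and 100% = clavulanate high control wells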
Active calls of the source: *; · = no result shown; ! = not confirmed by another sample. This is a sample that favours compounds with a hit; in the whole collection about 1.2% have one here.

SMILES	ABHD5 PLIN5 PPI	NOD2 RIPK2 PPI	TLR9-MyD88 inh	TLR4-MyD88 BLA	NOD2 RIPK2 conf	NOD2 BLA counter
CCCC(/C=C/c1ccc(OC(C)=O)cc1)=C1/c2ccccc2C(=O)N1c1ccccc1	-10	25*	13	·	20	28*
COc1ccc2[nH]c3c(c2c1)CCN1C(=O)C(CC(=O)NC(C)(C)C)C[C@H](C(=O)N(C(C)C)C(C)C)[C@@]31C (stereo partly drawn)	9	-14	-6	·	·	·
O=c1oc(-c2ccccc2)cc(Cl)c1Cl	-2	60*	-2	·	57*	1
Cc1ccc(NC(=O)c2sc(N)nc2C)cc1	3	0	-1	·	·	·
CCOC(=O)C1=C[C@@H](c2ccccc2)N(S(=O)(=O)c2ccc(C)cc2)[C@H]1c1ccccc1Cl	3	-8	·	·	·	·
CNc1c2cccc(C)c2nc2c(C(=O)NCCN(C)C)cccc12	1	41*	7	·	58*	29*
O=[N+]([O-])c1ccc(NN=Cc2ccc(O)cc2O)nc1	5	22*	5	·	8	15*
COc1ccc(-c2coc3c(C(=O)NCC4CC4)cccc23)c(C)c1	-4	4	·	·	·	·
CC(C)c1ccc(-c2csc3nc[nH]c(=O)c23)cc1	-6	1	-4	·	·	·
C#CCOCCOCCOCCNc1nc(N2CCOCC2)nc(N2CCN(C(=O)CCCCCCCCCCNC(=O)[C@@H](CCSC)n3cc(CCO)nn3)CC2)n1	21	0	2	·	·	·
CC1OC2CC(=O)OC2C2=C1C(=O)c1c(O)cccc1C2=O (stereo not drawn)	101*	70*	·	·	77*	-14
CCNC(=S)Nc1ccc2c(c1)c(=O)n(C)n2-c1ccc(C(C)(C)C)cc1	-9	6	·	·	·	·
CN(c1ccccc1)S(=O)(=O)c1ccc(C(=O)NCC(c2ccco2)N2CCCCC2)cc1 (stereo not drawn)	-5	25*	8	·	2	-2
O=C(Cn1ncc(Cl)c(Cl)c1=O)Nc1ccc2c(c1)OCO2	3	21*	10	·	25*	5
Cc1sc2ncn(CC(=O)N3CCN(c4ccccn4)CC3)c(=O)c2c1S(=O)(=O)N1CCC(C)CC1	3	-7	-5	·	·	·
CN(C)c1ccc(N=Nc2ccc(S(N)(=O)=O)cc2)cc1	7	-2	4	·	·	·
COc1ccc2nc3cccc(OC)c3nc2c1	-25	2	-3	0	·	·
N#Cc1c2ccc(O)cc2n2ccccc12	1	22*	13	4	21*	26*
CC1(c2ccc3ccccc3c2)NC(=O)N(CC(=O)N2CCCC(C(F)(F)F)C2)C1=O (stereo not drawn)	-3	28*	8	·	0	-2
CCCCCNC(=O)C(c1ccncc1)n1c(=O)c(-c2cc3ccccc3[nH]2)nc2ccccc21 (stereo not drawn)	-3	50*	·	·	51*	69*
CCOC(=O)C1(NC(=O)C2(N3C(=O)c4ccccc4C3=O)CCCC2)CCCC1	4	-4	5	·	·	·
O=C(Nc1ccc(Cl)cc1F)C1CC(=O)N(Cc2ccco2)C1 (stereo not drawn)	14	-4	2	·	·	·
Cc1ccc(N2C(=O)c3ccccc3C2=O)cc1	-3	8	-8	·	·	·
CNC(=O)c1nnsc1S(=O)(=O)c1ccc(Cl)cc1	74*	85*	41*	13	80*	9
COc1ccc(NC(=O)CC2C(=O)N(c3ccc(OC)cc3)C(=S)N2NC(=O)c2cccc(F)c2)cc1 (stereo not drawn)	0	22*	7	-18	5	-3
SMILES	ABHD5 PLIN5 PPI	NOD2 RIPK2 PPI	TLR9-MyD88 inh	TLR4-MyD88 BLA	NOD2 RIPK2 conf	NOD2 BLA counter
CCOC(=O)C1=NN(c2ccccc2)C2C(=O)N(c3ccccc3OC)C(=O)C12 (stereo not drawn)	-1	8	8	·	·	·
CN(C)Cc1c(O)ccc2cc(-c3nc4ccccc4n3C)c(=O)oc12	7	31*	21	·	33*	58*
O=C(Cn1ncc(Cl)c(Cl)c1=O)NC(=O)NC1CCCCC1	14	28*	6	·	47*	8
O=C(N/N=C/C=C/c1ccc([N+](=O)[O-])cc1)C1COc2ccccc2O1 (stereo not drawn)	3	-6	-5	-5	·	·
COc1ccc(O)c(/C=N/NC(=S)NCCc2ccccc2)c1	-4	26*	16	·	29*	23*
Cn1cccc([N+](=O)[O-])c1=O	4	2	-15	·	·	·
O=C(CSc1ccccn1)Nc1nonc1[N+](=O)[O-]	6	31*	15	·	13	5
O=C(Nc1ccc(F)cc1)c1nn(-c2ccccc2)c(=O)cc1Cl	19	36*	7	6	40*	5
O=S(=O)(c1ccccc1)N(F)S(=O)(=O)c1ccccc1	2	0	-13	·	·	·
CCCCNc1c(-c2ccc(SC(C)CC)cc2)nc2ccccn12 (stereo not drawn)	-18	22*!	10	·	20	16*
Cc1cn([C@H]2C[C@H](O)[C@@H](/C=C/C(=O)NCCN3CCCCC3)O2)c(=O)[nH]c1=O	-1	61*	·	·	-2	-7
CCOC(=O)C1CCN(S(=O)(=O)c2ccc3c4c(cccc24)C(=O)N3)CC1	4	1	4	8	·	·
OCCN1CCN(c2ncnc3c2ncn3[C@H]2CN(Cc3ccncc3)C[C@@H](CO)O2)CC1	-1	-3	·	·	·	·
CS(=O)(=O)Nc1cccc(NC(=O)C2Cc3c(-c4ccco4)ccnc3O2)c1 (stereo not drawn)	-7	4	·	·	·	·
O=c1oc(-c2ccccc2)cc2ccccc12	-9	-12	·	·	·	·
C[C@H](NC(=O)N1CCn2c1nc1ccccc12)C(=O)N1CCCCC1	0	21*	1	·	-8	-1
COCCCNc1c2c3c(cccc3[nH]c1=O)C(=O)c1ccccc1-2	6	32*	15	16	37*	41*
O=C1Nc2ccccc2C1(O)Cc1ccccn1 (stereo not drawn)	3	24*	4	·	0	-3
CCOC(=O)c1c(CN2CCNCC2)nc2ccc(Cl)cc2c1-c1ccccc1	0	21*	-7	·	19	-3
O=C1c2ccccc2/C(=C\c2ccc(Br)s2)N1c1ccccc1	1	-1	-26	·	·	·
NC(=O)CSc1ncc(-c2ccccc2)[nH]1	4	-7	-9	3	·	·
O=[N+]([O-])c1ccc(N/N=C/c2ccccc2O)cc1	-1	27*	8	·	38*	35*
COc1ccc(COC(=O)CCc2c[nH]c3ccccc23)cc1F	-7	2	1	·	·	·
O=c1c(O)c(-c2cccs2)oc2ccc(Cl)cc12	-7	45*	21*	14	45*	52*

Source: PubChem
